# Test results as given in PubChem BioAssay (NCI).
# Compounds without any hit were thinned out: in the full panel of roughly 79,000, 15% have a hit. A number with no mark means an inactive call. Activity calls are given as the source filed them. Rule as the data show it: active = growth inhibition above about 70%; inactive = the rest.
# Test: NCI Yeast Anticancer Drug Screen. Data for the mlh1 rad18 strain (AID 175)
# Conditions: S. cerevisiae mlh1 rad18 strain growth inhibition; at 50.0 µM; stronger effect = higher value
# Procedure: Growth inhibition of yeast strains with defined genetic alterations is measured as a screen for potential anti-cancer activity. Selected strains with alterations in DNA damage repair or cell cycle control were exposed to compounds and growth inhibition was measured relative to vehicle treated controls. The strain used in this assay is mlh1 rad18
row,SMILES,growth inhibition
1,COc1ccc(C2CCCCC2=O)cc1 (stereo not given),-11.8%
2,CCCCc1ccc2nc(NC(=O)OC)[nH]c2c1,11.1%
3,Nc1ncnc(Nc2ccc(C(F)(F)F)cc2)n1,17.9%
4,CC(CO)(CO)C(=O)O,10.1%
5,CC1(C)C2CCC1(C)C1(C2)OCCS1 (stereo not given),-7.65%
6,Nc1c(Br)cc(O)c2c1C(=O)c1ccccc1C2=O,10.5%
7,CC(=O)Nc1ccc(C(=O)c2ccc(S(=O)(=O)Nc3ccccc3)cc2)cc1,-14.4%
8,NC(=S)N/N=C/c1ccc(Cl)cc1,46.9%
9,O=C(NCc1ccccc1)c1cccc([N+](=O)[O-])c1,15.6%
10,Cn1c(=O)c2[nH]c(CC(=O)O)nc2n(C)c1=O,24.1%
11,O=C(O)c1cc(I)ccc1O,26.9%
12,ClCC(Cl)C1CCC(Cl)C(Cl)C1 (stereo not given),19.8%
13,Nc1cc(F)ccc1[N+](=O)[O-],-5%
14,C/C(=N\Nc1ccc([N+](=O)[O-])cc1[N+](=O)[O-])c1ccc(Br)cc1,3.05%
15,CCCCCCCCCc1ccc(OC(C)=O)cc1,98.4% (active)
16,CCOC(=O)CNC(=O)Sc1ccc(C(C)(C)C)cc1,61.8%
17,Nc1nnc2cc(F)ccc2n1,-12.2%
18,C/C(=N\N=C(/C)c1cccc([N+](=O)[O-])c1)c1cccc([N+](=O)[O-])c1,-7.7%
19,Clc1cccc(Cl)c1CSc1nc2ccccc2n2cccc12,-19%
20,CCOC(=O)C(CCC#N)(CCC#N)C(=O)OCC,38.7%

row,SMILES,growth inhibition
1,OC(CCN1CCCCC1)(c1ccccc1)c1ccccc1,-18.4%
2,CCOC(=O)N[C@H]1CCc2cc(OC)c(OC)c(OC)c2-c2ccc(SC)c(=O)cc21,-1.55%
3,Oc1cccnc1CN1CCCC1,18.4%
4,CC(=O)NCNC(C)=O,-0.6%
5,O=C(O)c1ccccc1Cc1ccc2c(c1)CCCC2,47.3%
6,Cc1cccc2ccccc12,13.8%
7,CCC(C)C1CCC(O)CC1 (stereo not given),18.9%
8,CCCC(OC(C)=O)c1ccc2c(c1)OCO2 (stereo not given),29.2%
9,CCOC(=O)c1c[nH][nH]c1=O,5.8%
10,CCOS(=O)(=O)c1ccc([N+](=O)[O-])cc1,5.8%
11,Cc1ccc([N+](=O)[O-])c(C)n1,23.4%
12,Cc1ccc(C)c(CCO)c1,-7.3%
13,CCNC(=O)Oc1ccc[nH]c1=O,-47.8%
14,CCC1CCC(C)NC1 (stereo not given),21.8%
15,Cc1ccc2nc(-c3ccc(N=Cc4ccccc4O)cc3)sc2c1,12.3%
16,Nc1ccccc1SC1CC(=O)N(c2ccc(Cl)c(Cl)c2)C1=O (stereo not given),-5.4%
17,CC(=O)c1cc(O)ccc1O,1.8%
18,c1ccc2c(NCCCN3CCN(CCCNc4c5ccccc5nc5ccccc45)CC3)c3ccccc3nc2c1,14.9%
19,CC1CC(C)S(=O)(=O)C1 (stereo not given),-2%
20,CCOC(=O)c1ccc(NC(=O)Nc2nccs2)cc1,6.1%
